We go through 13 compounds from PubChem BioAssay (NCATS).

Unmarked numbers belong to inactive results. Inconclusive results are not listed. Calls of active or inactive are those of the source. Unless noted, calls follow the shape of the dose curve; as a rule, active = well fitted curve in the direction sought with a large enough effect; inconclusive = small, poorly fitted or top-dose-only effect, or another doubt; inactive = no such curve, though single readings can be large; an effect the other way counts as inactive or inconclusive.

One experiment addresses Furin (Homo sapiens) (UniProt P09958). Put plainly: Furin counterscreen qHTS for Zika virus inhibitors (AID 1347149). Also: nearly all actives have a fitted effect of over 70% in size. Also: potency is read from the fitted curve at half-maximal effect. In short, it runs like this: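 Counterscreen measures cleavage of 2 microM BOC-RVRR-AMC, below its ~15 microM Km, by 5 nM full-length human furin at pH 7.0 after a 15-min compound preincubation. Inhibition derives from the 15-min fluorescence increase at 37C.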

A short description of experiment [1]: Confirmatory screen GU Rhodamine qHTS for Zika virus inhibitors qHTS (AID 1347157). Also: nearly all actives have a fitted effect of over 70% in size. The method in brief: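 Percent inhibition derives from the 15-min fluorescence change (ex 480, em 540 nm), normalized to no-enzyme and no-inhibitor wells. Reactions contained 25 nM NS2B-NS3 complex and 1.5 microM substrate in 10 mM Tris-HCl pH 8.0.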
Experiment [2] is described as follows: Confirmatory screen NINDS Rhodamine qHTS for Zika virus inhibitors (AID 1347161). Also: nearly all actives have a fitted effect of over 60% in size. Also: potency is read from the fitted curve at half-maximal effect. In short, it runs like this:
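Percent inhibition, normalized to uninhibited and enzyme-free controls, is fitted to a 4-parameter Hill equation. Fluorescence change comes from a 15-min cleavage of 1.5 microM bis-peptide Rhodamine110 substrate by 25 nM linked NS2B-NS3 at room temperature.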
For orientation: In qHTS, concentration-response curves come from the screen itself.

Experiment [3] can be described thus: Tertiary RLuc qRT-PCR qHTS assay for Zika virus inhibitors (AID 1347169). Also: nearly all actives have a fitted effect of over 55% in size. Also: potency is read from the fitted curve at half-maximal effect. In short, it runs like this:
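Vero cells (1,000/well) infected with recombinant ZIKV-RLuc (Cambodian) at MOI 1-2 after compound addition, 48-72 hrs at 37 degrees C. Live-cell Renilla luciferase substrate added; luminescence read after 1-1.5 hrs.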
A general note: Real-time PCR tracks product formation cycle by cycle.

Experiment [4] deals with Calcium and integrin-binding protein 1 (Homo sapiens) (UniProt Q99828). The experiment is described as follows: Primary qHTS for Identification of Calcium Integrin Binding Protein 1 (CIB1) Competitor (AID 1508620).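 Also: GST tagged CIB1 binding a fluorescein labelled alphaIIb integrin peptide tracer; top concentration of the series differs between compounds.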 The method in brief: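 Fluorescence polarization competition: CIB1-GST (1 uM final) preincubated with compound 15 min at room temperature, then FITC-labeled alphaIIb peptide (100 nM final) added for another 15 min. Polarization read at Ex 480/Em 540.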
Calcium and integrin-binding protein 1 (Homo sapiens), sequence (Q99828 whole entry, looked up): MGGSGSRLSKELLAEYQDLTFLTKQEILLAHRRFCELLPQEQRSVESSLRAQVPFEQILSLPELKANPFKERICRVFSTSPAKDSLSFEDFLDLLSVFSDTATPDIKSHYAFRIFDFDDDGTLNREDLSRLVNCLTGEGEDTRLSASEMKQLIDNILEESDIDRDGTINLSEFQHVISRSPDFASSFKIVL

Experiment [5] concerns Zika virus NS2B-NS3 protease (linked). Put plainly: 384 well plate NINDS AMC confirmatory qHTS for Zika virus inhibitors (AID 1347163). Also: nearly all actives have a fitted effect of over 50% in size. Also: potency is read from the fitted curve at half-maximal effect. The method in brief:
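Enzyme (5, 30 or 60 nM final) first met test compounds for ~15 min. The AMC-tagged peptide Ac-VKTGKR-AMC followed at 30 microM. Fluorescence was then recorded at 25 min and scaled against no-enzyme and no-inhibitor wells.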

Experiment [6] relates to Zika virus NS2B-NS3 protease (linked construct). Put plainly: 384 well plate NINDS Rhodamine confirmatory qHTS for Zika virus inhibitors (AID 1347164).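 Also: fluorescence from protease cleavage of Ac-LKRR-rhodamine 110 substrate; nearly all actives have a fitted effect of over 65% in size.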 Also: potency is read from the fitted curve at half-maximal effect. In short, it runs like this:
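Linked NS2B-NS3 protease (final 5, 30 or 60 nM) preincubated ~15 minutes with compounds, then 10 microM Ac-LKRR-Rhodamine 110 added. Fluorescence (485/538 nm) read after 25 minutes at room temperature, normalized to no-enzyme and no-inhibitor controls.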

Experiment [7] can be described thus: Primary qHTS for small molecule stabilizers of the endoplasmic reticulum resident proteome: Secreted ER Calcium Modulated Protein (SERCaMP) assay (AID 1508630). The method in brief:
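The SH-SY5Y reporter protocol was run at 3 concentrations up to 38.3 uM (primary) or 11 concentrations (follow-up): 16 h compound, 100 nM thapsigargin for 4 h, then extracellular luciferase luminescence.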

Experiment [8] can be described thus: ZIKV-mCherry secondary qHTS for Zika virus inhibitors (AID 1347158). Also: top concentration of the series differs between compounds. The method in brief:
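Read-out is percent infection: mCherry-positive Vero cells (nuclear-proximal intensity >450 RFU, 3 SD above negative controls) counted by high-content imaging of Hoechst-stained, PFA-fixed wells after 48-72 h with ZIKV-mCherry at MOI 1 and compound.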

The target of experiment [9] is Cytochrome P450 1A2 (Homo sapiens) (UniProt P05177). Put plainly: p450-cyp1a2 (AID 410; calls by dose curve; also: potency is read from the fitted curve at half-maximal effect). The method in brief:
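20nM CYP1A2, 100uM Luciferin-ME (=Km), 100mM KPO4; cpd 10 min RT; +NADPH regen, 60 min RT; stop/detect 20 min; luminescence. Normalized to furafylline 57 uM = full inhibition.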

Experiment [10] has as its target Glucocorticoid receptor (Homo sapiens) (UniProt P04150). The experiment is described as follows: GR-GFP Redistribution (AID 450;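 active = compounds whose dose series gives a full or clear partial fitted curve of increased nuclear translocation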; also: potency is read from the fitted curve at half-maximal effect). The conditions noted are these: U2OS GR-GFP nuclear translocation, laser cytometry, 2 h.
Experiment [11] shares this target. The experiment is described as follows: GR-EFC Redistribution (AID 451; calls by dose curve; also: potency is read from the fitted curve at half-maximal effect). The settings on record: CHO-K1 GR-EFC translocation, beta-gal luminescence, 2 h. In short, it runs like this:
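CHO-K1 cells stably expressing nuclear-localized β-gal enzyme acceptor and GR fused C-terminally to the enzyme donor fragment; ligand-driven nuclear translocation restores β-gal by complementation. Compounds titrated up to 46 uM final, 2 h at 37 °C; luminescence read.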

Experiment [12] concerns the target Mitogen-activated protein kinase 10 (Mus musculus) (UniProt Q61831). The experiment is described as follows: JNK3 AlphaScreen Assay (AID 530; active = well fitted curve in either direction with a large enough effect, not every such curve was filed as active;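 also: kinase came from lysate of stimulated human HepG2 cells; potency is read from the fitted curve at half-maximal effect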). The method in brief:
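Biotinylated GST-cJun(1-79) served as substrate for JNK3 in HepG2 lysates stimulated with IL-1beta and TNF-alpha. ATP was 10 uM final, pH 7.6. Ser73 phosphorylation was quantified by AlphaScreen (680 nm excitation).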
For orientation: Bead proximity is the source of the signal in Alpha formats.

The target in experiment [13] is Cytochrome P450 2C9 (Homo sapiens) (UniProt P11712). Put plainly: qHTS Assay for Inhibitors and Substrates of Cytochrome P450 2C9 (AID 883). Also: potency is read from the fitted curve at half-maximal effect; nearly all actives have a fitted effect of over 60% in size. In short, it runs like this:
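CYP2C9 deoxyluciferin hydroxylation, 37C, 60 min with NADPH regeneration; 10nM enzyme, 100uM Luciferin-H (KM). Glo detection reagent stopped reaction; luminescence normalized to sulphaphenazole (57uM) full inhibition.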

The target in experiment [14] is Cytochrome P450 3A4 (Homo sapiens) (UniProt P08684). Put plainly: qHTS Assay for Activators of Cytochrome P450 3A4 (AID 885). Also: nearly all actives have a fitted effect of over 65% in size. The method in brief: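 Luminescent readout of luciferin formed from 25 uM Luciferin-PPXE (KM level) by 20 nM CYP3A4 in 200 mM KPO4, with 60 min NADPH-driven reaction at room temperature after 10 min compound exposure. Ketoconazole (57 uM) defined 100% inhibition.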
Cytochrome P450 3A4 (Homo sapiens), sequence (P08684 whole entry, looked up): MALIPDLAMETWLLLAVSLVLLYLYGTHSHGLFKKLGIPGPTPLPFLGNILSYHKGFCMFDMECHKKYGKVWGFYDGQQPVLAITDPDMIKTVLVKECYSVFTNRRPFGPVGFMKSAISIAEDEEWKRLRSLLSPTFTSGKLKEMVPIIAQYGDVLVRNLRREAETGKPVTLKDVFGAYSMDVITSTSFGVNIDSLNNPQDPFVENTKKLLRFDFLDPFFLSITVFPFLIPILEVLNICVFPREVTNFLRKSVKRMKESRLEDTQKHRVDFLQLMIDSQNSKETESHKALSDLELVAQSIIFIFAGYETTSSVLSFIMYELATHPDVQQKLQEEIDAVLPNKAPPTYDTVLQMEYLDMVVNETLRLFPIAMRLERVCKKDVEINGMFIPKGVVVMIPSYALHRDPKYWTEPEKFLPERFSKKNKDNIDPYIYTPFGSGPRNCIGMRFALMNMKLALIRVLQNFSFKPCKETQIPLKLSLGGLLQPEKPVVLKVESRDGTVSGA

The target of experiment [15] is Cytochrome P450 2D6 (Homo sapiens) (UniProt P10635). The experiment is described as follows: qHTS Assay for Inhibitors and Substrates of Cytochrome P450 2D6 (AID 891). Also: potency is read from the fitted curve at half-maximal effect; nearly all actives have a fitted effect of over 60% in size. In short, it runs like this: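 Luminescent read-out of luciferin formed by 5 nM human CYP2D6 demethylating 30 uM Luciferin-ME EGE (Km level) over 60 min at room temperature after NADPH regeneration addition. Data normalized to full inhibition by 1.43 uM quinidine.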
Cytochrome P450 2D6 (Homo sapiens), sequence (P10635 whole entry, looked up): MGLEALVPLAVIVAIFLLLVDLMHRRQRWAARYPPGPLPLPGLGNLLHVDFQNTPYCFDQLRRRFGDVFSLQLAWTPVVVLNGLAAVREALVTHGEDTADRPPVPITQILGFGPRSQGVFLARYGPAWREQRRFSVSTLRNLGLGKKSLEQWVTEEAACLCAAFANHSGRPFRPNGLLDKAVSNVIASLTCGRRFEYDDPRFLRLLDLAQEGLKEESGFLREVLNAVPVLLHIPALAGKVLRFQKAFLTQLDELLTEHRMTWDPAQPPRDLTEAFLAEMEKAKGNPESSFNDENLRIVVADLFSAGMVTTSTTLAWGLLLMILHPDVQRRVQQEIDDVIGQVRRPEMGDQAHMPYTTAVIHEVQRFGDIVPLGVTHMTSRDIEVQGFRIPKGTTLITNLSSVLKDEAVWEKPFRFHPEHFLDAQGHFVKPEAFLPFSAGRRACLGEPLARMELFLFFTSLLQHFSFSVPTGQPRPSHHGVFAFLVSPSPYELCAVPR

The target in experiment [16] is Cytochrome P450 2C19 (Homo sapiens) (UniProt P33261). The experiment is described as follows: qHTS Assay for Inhibitors and Substrates of Cytochrome P450 2C19 (AID 899). Also: potency is read from the fitted curve at half-maximal effect; nearly all actives have a fitted effect of over 60% in size. The method in brief: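 In 50mM KPO4, the reaction held 5nM enzyme and KM-level (10uM) Luciferin-H EGE; it ran 60 min at 37C after NADPH regeneration and a 10 min compound preincubation. Luminescence values were scaled to 57uM ketoconazole as complete inhibition.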

Experiment [17] addresses DNA dC->dU-editing enzyme APOBEC-3G (Homo sapiens) (UniProt Q9HC16). The experiment is described as follows: qHTS for inhibitors of Vif-A3G interactions: Validation (AID 588379). In short, it runs like this: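 Yellow fluorescence (Ex 488, Em 500-530) of Vif-coexpressing HeLa A3G-eYFP cells, scanned by Acumen cytometer, reports blocked A3G degradation. Cells plated at 700/well overnight at 37 deg C before compound addition, then a further overnight compound incubation at 37 deg C.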

The nature of experiment [18]: Vero cells viability qHTS for Zika virus inhibitors (AID 1347167). The method in brief: (§1)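 To flag cytotoxic protease inhibitors, viability is measured by ATP-dependent luminescence (CellTiter Glo) after cells attached overnight receive compound for 24 to 48 hours in DMEM with 4% FBS.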
The nature of experiment [19]: HepG2 cells viability qHTS for Zika virus inhibitors (AID 1347168). The method in brief: as §1
Experiment [20] concerns the target Rap guanine nucleotide exchange factor 3 (Homo sapiens) (UniProt O95398). The experiment is described as follows: Confirmatory qHTS for antagonist of cAMP-regulated guanine nucleotide exchange factor 3 (EPAC1) (AID 1645880). Also: potency is read from the fitted curve at half-maximal effect; nearly all actives have a fitted effect of over 55% in size. In short, it runs like this:
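Released BODIPY-GDP fluoresces less than Rap1-bound BODIPY-GDP; the signal is followed at 480/540 nm at 5-min intervals over 30 min, after 5 min at room temperature. Reactions contain 100 nM EPAC1, 250 nM RAP1B-BODIPY-GDP and 50 uM GDP; results are normalized to ATA and DMSO.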

Experiment [21] has the same target. Put plainly: Confirmatory qHTS for agonist of cAMP-regulated guanine nucleotide exchange factor 3 (EPAC1) (AID 1645881).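 Also: EPAC1 catalysed release of BODIPY-GDP from Rap1B seen as fluorescence loss; nearly all actives have a fitted effect of over 75% in size.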

Furin (Homo sapiens), sequence (P09958 whole entry, looked up): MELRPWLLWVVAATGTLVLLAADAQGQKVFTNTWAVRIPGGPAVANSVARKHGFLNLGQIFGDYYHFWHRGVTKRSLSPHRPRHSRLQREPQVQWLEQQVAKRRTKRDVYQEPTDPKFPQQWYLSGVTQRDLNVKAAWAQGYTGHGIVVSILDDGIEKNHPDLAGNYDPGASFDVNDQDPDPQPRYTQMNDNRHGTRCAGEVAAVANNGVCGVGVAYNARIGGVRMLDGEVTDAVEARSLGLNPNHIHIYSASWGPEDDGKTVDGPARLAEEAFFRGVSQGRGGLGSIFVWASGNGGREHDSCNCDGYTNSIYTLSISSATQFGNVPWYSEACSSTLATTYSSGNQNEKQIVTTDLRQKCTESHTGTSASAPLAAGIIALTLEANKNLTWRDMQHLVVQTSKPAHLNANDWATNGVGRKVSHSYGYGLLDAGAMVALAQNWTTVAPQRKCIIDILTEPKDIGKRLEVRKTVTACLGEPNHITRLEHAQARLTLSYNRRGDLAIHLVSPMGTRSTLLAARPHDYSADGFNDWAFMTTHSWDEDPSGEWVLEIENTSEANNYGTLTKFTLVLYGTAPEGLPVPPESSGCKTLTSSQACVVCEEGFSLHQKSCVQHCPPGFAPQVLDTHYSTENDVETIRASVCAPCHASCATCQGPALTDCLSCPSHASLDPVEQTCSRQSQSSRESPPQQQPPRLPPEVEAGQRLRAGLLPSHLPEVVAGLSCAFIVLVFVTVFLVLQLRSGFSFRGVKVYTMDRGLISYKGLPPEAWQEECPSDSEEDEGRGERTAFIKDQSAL
Glucocorticoid receptor (Homo sapiens), sequence (P04150 whole entry, looked up): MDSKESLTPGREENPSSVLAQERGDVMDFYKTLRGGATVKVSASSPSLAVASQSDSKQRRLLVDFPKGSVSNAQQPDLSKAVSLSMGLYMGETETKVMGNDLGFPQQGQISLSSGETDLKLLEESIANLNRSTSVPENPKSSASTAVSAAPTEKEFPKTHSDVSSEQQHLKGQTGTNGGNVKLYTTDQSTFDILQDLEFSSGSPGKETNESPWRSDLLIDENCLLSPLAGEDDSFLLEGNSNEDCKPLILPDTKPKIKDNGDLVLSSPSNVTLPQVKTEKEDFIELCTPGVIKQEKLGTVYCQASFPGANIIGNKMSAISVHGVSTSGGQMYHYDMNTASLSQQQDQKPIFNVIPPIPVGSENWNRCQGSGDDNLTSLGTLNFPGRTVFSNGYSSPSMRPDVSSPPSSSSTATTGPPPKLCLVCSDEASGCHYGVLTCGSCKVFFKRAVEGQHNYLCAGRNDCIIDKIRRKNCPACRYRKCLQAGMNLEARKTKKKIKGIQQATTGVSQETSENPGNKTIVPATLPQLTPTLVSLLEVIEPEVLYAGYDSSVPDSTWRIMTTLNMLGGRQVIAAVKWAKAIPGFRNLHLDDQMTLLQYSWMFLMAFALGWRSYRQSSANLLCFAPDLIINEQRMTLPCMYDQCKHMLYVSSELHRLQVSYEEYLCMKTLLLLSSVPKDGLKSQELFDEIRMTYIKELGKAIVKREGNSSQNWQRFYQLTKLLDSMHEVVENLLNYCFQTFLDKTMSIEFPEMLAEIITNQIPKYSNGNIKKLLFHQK
Rap guanine nucleotide exchange factor 3 (Homo sapiens), sequence (O95398 whole entry, looked up): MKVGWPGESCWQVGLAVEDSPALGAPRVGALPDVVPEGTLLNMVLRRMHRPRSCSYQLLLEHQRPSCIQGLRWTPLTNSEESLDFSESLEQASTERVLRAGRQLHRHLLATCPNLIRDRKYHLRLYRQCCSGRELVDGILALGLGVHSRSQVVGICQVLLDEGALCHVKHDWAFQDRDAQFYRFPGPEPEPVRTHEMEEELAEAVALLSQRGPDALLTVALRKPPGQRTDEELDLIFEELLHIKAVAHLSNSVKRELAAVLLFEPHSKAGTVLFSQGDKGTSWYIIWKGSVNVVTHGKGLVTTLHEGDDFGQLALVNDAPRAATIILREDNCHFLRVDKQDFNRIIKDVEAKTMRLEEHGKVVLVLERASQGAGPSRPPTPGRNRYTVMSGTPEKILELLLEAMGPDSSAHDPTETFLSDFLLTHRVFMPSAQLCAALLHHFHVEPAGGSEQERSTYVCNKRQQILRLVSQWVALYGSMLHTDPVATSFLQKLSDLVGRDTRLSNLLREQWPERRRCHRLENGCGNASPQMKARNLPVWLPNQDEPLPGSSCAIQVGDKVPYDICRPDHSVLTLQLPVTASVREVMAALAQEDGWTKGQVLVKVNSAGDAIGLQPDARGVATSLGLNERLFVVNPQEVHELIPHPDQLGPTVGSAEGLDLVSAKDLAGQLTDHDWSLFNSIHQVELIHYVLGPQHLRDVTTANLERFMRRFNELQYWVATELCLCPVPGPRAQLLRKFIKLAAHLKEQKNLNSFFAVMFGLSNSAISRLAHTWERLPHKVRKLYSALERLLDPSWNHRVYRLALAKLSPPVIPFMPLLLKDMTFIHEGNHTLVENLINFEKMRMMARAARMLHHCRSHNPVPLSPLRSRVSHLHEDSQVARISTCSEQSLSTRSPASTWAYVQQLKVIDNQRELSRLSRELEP
DNA dC->dU-editing enzyme APOBEC-3G (Homo sapiens), sequence (Q9HC16 whole entry, looked up): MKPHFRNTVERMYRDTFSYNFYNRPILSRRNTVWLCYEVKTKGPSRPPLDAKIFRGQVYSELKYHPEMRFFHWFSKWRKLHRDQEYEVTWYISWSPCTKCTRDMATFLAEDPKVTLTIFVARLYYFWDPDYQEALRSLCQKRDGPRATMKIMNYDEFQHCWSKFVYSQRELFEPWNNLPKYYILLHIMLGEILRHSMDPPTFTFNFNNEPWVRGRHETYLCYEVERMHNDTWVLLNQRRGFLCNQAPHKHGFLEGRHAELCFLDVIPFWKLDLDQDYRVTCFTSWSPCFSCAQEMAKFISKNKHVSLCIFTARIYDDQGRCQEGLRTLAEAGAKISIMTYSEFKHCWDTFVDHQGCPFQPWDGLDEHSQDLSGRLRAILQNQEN
Cytochrome P450 2C9 (Homo sapiens), sequence (P11712 whole entry, looked up): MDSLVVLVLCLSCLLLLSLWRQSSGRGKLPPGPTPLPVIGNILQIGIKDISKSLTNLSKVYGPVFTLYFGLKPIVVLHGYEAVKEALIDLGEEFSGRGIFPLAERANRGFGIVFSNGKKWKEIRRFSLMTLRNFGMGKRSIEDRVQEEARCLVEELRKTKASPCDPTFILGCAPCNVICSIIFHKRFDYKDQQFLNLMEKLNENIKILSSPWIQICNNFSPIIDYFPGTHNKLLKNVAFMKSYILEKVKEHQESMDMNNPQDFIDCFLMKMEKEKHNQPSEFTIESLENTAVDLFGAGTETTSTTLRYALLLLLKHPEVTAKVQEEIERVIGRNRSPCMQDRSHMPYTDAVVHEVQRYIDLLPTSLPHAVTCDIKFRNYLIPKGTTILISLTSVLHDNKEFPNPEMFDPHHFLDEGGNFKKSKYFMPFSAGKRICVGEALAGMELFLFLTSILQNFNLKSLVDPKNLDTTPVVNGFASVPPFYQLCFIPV

In the case of `CCOC(=O)c1c(-c2ccc(C)cc2)csc1NC(=O)c1cc(-c2ccc(Cl)cc2)on1`, the Potency result (in the experiment with Furin (Homo sapiens); in [1]; in experiment [2]; in [3]) was “inactive” each time.
Consider `O=C(OCC#CCSc1nnc(-c2ccccc2Cl)o1)c1ccc(F)cc1`, for which the Potency entry (in the experiment with Furin (Homo sapiens); in experiment [1]; in [2]; in experiment [3]) was “inactive” in each case. Further, in experiment [4], the outcome was inactive.
As to `CC[C@@H](C(=O)[C@H](C)[C@@H](O)[C@H](C)CCc1ccc(C)c(O)c1C(=O)O)C1O[C@@](CC)(C2CC[C@](O)(CC)[C@H](C)O2)C[C@@H]1C` (stereo not given in full), the Potency entry (with Furin (Homo sapiens); in experiment [7]) was “inactive” in each case. The Potency was 9.84 µM (active) in experiment [2], 158 µM (active) in [5] and 31.6 µM (active) in experiment [6].
For `O=C(Nc1ccc(C(=O)OCc2cc(=O)n3c4c(sc3n2)CCCC4)cc1)c1ccc(F)cc1`, the Potency with Furin (Homo sapiens) is 66.3 µM (active). The Potency entry in experiment [8], in [5] and in [3] was “inactive” each time.
As to `Cc1oc2c(cc(NS(=O)(=O)c3ccc(C(C)C)cc3)c3ccccc32)c1C(=O)OCc1ccccc1`, the Potency result (with Furin (Homo sapiens); in experiment [8]; in [5]) was “inactive” each time.
For the compound `COc1ccc(C(=O)Nc2cccc(C(=O)OCc3cc(=O)n4c5c(sc4n3)CCCC5)c2)cc1`, the Potency in the experiment with Furin (Homo sapiens) is 66.3 µM (active). For the same compound, the Potency result in [1] and in experiment [3] was “inactive” in each case.
For `O=C(COc1ccccc1C(=O)OCC(=O)Nc1cccc2ccccc12)Nc1ccc(Br)cc1`, the Potency result (in the experiment with Furin (Homo sapiens); in experiment [6]; in [3]) was “inactive” in each case.
With `C=CC(C)(C)c1[nH]c2ccccc2c1C1=C(O)C(=O)C(c2c[nH]c3c(CC=C(C)C)cccc23)=C(O)C1=O`, the Potency in experiment [9] was 25.1 µM (active); in experiment [10], over 46 µM; in experiment [11] it was over 46 µM; in experiment [12], 6.31 µM (active); in experiment [13], 7.94 µM (active); in [15] it was 0.0063 µM (active). Also, the Potency in experiment [16] was 1.26 µM (active); in experiment [2], 49.4 µM (active); in [6], 0.631 µM (active); in [20], 4.98 µM (active). Also, the Potency entry (in [14]; in experiment [17]; in the experiment with Furin (Homo sapiens); in [18]; in experiment [19]; in [3]) was “inactive” throughout. The Potency entry in experiment [7] is “inactive”. The result in experiment [21] was inactive.
Take `CC(Oc1ccccc1)C(=O)Nc1ccc(C(=O)OCc2cc(=O)n3nc(C4CC4)sc3n2)cc1` (stereo not given): the Potency result (in the experiment with Furin (Homo sapiens); in experiment [6]; in [3]) was “inactive” throughout.
In the case of `O=C(O)COc1ccc(-c2nccc3c2C(=O)N(Cc2cccc(C(F)(F)F)c2)CC(COc2cccc(F)c2)O3)cc1` (stereo not given), the Potency result (with Furin (Homo sapiens); in experiment [8]; in experiment [3]) was “inactive” in each case. Besides, the Potency in experiment [6] was 28.2 µM (active).
With `CC1OC(OC2C(O)CC(OC3C(O)CC(OC4CCC5(C)C(CCC6C5CC(O)C5(C)C(C7=CC(=O)OC7)CCC65O)C4)OC3C)OC2C)CC(O)C1O` (stereo not given), the Potency entry (with Furin (Homo sapiens); in [18]; in [19]) was “inactive” each time. The Potency in experiment [3] was 0.214 µM (active).
In the case of `CCOC(=O)c1cccc(NC(=O)CSc2ncc3c(n2)-c2ccc(Cl)cc2N(Cc2ccccc2)S3(=O)=O)c1`, the Potency result (with Furin (Homo sapiens); in experiment [8]; in [5]) was “inactive” in each case. Also, the Potency in [2] was 44.7 µM (active).
`Cc1cc(S(=O)(=O)Nc2ccc(C(=O)O)cc2)c(C)c(S(=O)(=O)c2ccc(Cl)cc2)c1`: the Potency entry (in the experiment with Furin (Homo sapiens); in experiment [8]; in experiment [3]) was “inactive” in each case. Also, the Potency in experiment [2] is 44.7 µM (active); in experiment [6], 141 µM (active).
